Data: PubChem BioAssay AID588343 (Broad Institute, 2011)
Among all 1,200 compounds or so, about 650 (54%) were called active. About 5% were inconclusive and are not listed.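 The calls were made as follows: active = signal-lowering curve whose fitted half-maximal concentration is at or below ten times the top valid dose tested; inconclusive = flat curve with 30 to 70% inhibition, or poor fit; inactive = signal increase, flat within 30%, or potency beyond limit.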 So high a share suggests a set chosen from earlier hits. Only a sample is shown. Measured potencies and affinities stand elsewhere.

Assay: EBV LMP1 TES2 canonical NF-kB signalling blockers – cell-based, HEK293, luciferase, cherry-pick, dose response (AID 588343)
Conditions: HEK293 LMP1 TES2 NF-kB luciferase reporter, 16 h; series mostly up to 35 µM

outcome, inactive:
O=C1N[C@@H](Cc2c[nH]c3ccccc23)COC(=O)[C@H](Cc2ccc(F)cc2)C/C=C\C[C@H]1CC(=O)N(CCO)Cc1ccccc1
Cc1sc2nc(SCC(=O)OC(C)C)n(C)c(=O)c2c1C
CCCCCn1c(N2CCOCC2)nc2c1c(=O)n(CC(N)=O)c(=O)n2C
COc1cc2c(CCNC(C)=O)c[nH]c2cc1Cl
CC(C)OCCCNC(=O)C1CCC(CNS(=O)(=O)c2ccccc2)CC1 (centres undefined)
O=S(=O)(NC1c2cccc3cccc(c23)C1Sc1ncccn1)c1ccccc1 (centres undefined)
Cc1onc(-c2ccccc2)c1C(=O)NC(=S)NNC(=O)c1ccc(O)cc1O
COc1ccc(C(=O)NCCNc2nc3cc(C)c(C)cc3cc2C)cc1
CCC(C)(C)NC(=O)C(c1ccc(F)cc1)N(CCOC)C(=O)CCC(=O)Nc1nccs1 (centres undefined)
COc1cccc(C(=O)OCn2nnc3ccccc3c2=O)c1OC
O=C(O)c1ccc(C=NN=C2c3ccccc3-c3ccccc32)cc1
CNC(=S)Nc1ccc2nc(C)c(C)nc2c1
O=C(N/N=C/c1cccnc1)c1cc(-c2cccs2)nc2ccccc12
O=C1CC(c2cccs2)Cc2nc(NC(=O)C3CC3)ncc21 (centres undefined)
CC(C)[C@H](N[C@@H](C)c1ccccc1)c1c(O)ccc2ccccc12
CCn1c(SC(C)C)nnc1-c1c[nH]c2ccccc12
COc1ccccc1-n1c(-c2ccccc2)n[nH]c1=S
CC(=O)c1cc(C(=O)Nc2ccc(C(=O)O)cc2)oc1C
COc1ccc(-c2nc(CN3CCC(C(=O)N4CCOCC4)CC3)c(C)o2)cc1C
COc1ccc(-n2cnc3c(cnn3CCC#N)c2=N)cc1
O=C(N/C(=C/c1ccc(Br)cc1)C(=O)N1CCOCC1)c1ccc(Br)o1
CCN(CC(=O)NCc1ccc(F)cc1)CC(=O)Nc1cc(S(=O)(=O)N(C)C)ccc1C
O=C(Nc1cc(Cl)ccc1Cl)C1Cc2ccccc2O/C1=N\O (centres undefined)
COc1ccc(CNC(=O)N2[C@H]3CC[C@@H]2C=C(c2ccc(F)cc2OCc2ccccc2)C3)cc1OC
Clc1cccc(CN2CCCCCC2)c1
Cc1cccc(Cn2nc(-n3cccc3)c3c(C)cc(C)nc32)c1
CN1CCc2cccc3c2C1Cc1ccc(O)c(O)c1-3 (centres undefined)
CCOc1ccccc1C(=O)NC1CC2CCCC(C1)N2Cc1nnnn1Cc1ccco1 (centres undefined)
COc1ccccc1NC(=O)C(=O)N/N=C(\C)CC(=O)Nc1ccccc1C(F)(F)F
COc1ccc(OC)c(NC(=O)COC(=O)COc2ccc(Nc3ccccc3)cc2)c1
S=C(NN=C1C2CC3CC(C2)CC1C3)Nc1ccccc1
CC(=O)Nc1ccc(S(=O)(=O)N2CCCC2)cc1
COc1ccc(S(=O)(=O)N2CCCCCC2)cc1C(=O)OCc1cccc(OC)c1OC
COC(=O)c1cc2n(n1)CCN(Cc1ccccc1Cl)C2=O
COC(=O)CCCC[C@@H]1SC[C@@H](NC(=O)OC)[C@@H]1NC(=O)OC
N#CCCn1cc(C(=O)Nc2ccccn2)c(-c2ccccc2)n1
C/C(=N\Nc1ccc(C(F)(F)F)cc1[N+](=O)[O-])C(C)C
CN(CC(=O)Nc1cccnc1)S(=O)(=O)c1ccc(Br)cc1
COc1ccc(S(=O)(=O)N2CCOCC2)cc1NC(=O)COC(=O)CCS(=O)(=O)c1ccc(C)cc1
N#CCN(N=Nc1ccccc1)c1ccccc1
COc1cccc(C2=CC(=O)C[C@H](c3ccc4c(c3)OCO4)C2)c1
CCOC(=O)C1CCN(S(=O)(=O)Cc2ccccc2)C1=O (centres undefined)
COc1cc(C2NC(=O)NC(C)=C2C(=O)OC2CCCC(C)C2)cc(Br)c1O (centres undefined)
Cc1cc(N2CCCC2=O)cc(C)c1S(=O)(=O)Nc1c(C)nn(C)c1C
N#CC1=C(N)OC2=C(C(=O)CCC2)C12C(=O)N1CCCc3cccc2c31 (centres undefined)
O=C1CCc2cc(OCCCCc3nnnn3C3CCCCC3)ccc2N1
CN(C)S(=O)(=O)c1cccc(NC(=O)c2n[nH]c(=O)c3ccccc23)c1
Cc1cc(C)nc(SCC(=O)OCN2C(=O)c3ccccc3C2=O)n1
Cc1cc(N=Cc2c(O)ccc3cc(Br)ccc23)no1
Cc1cc2ccccc2n1CCNC(=O)COc1ccc2ccccc2c1
CCOc1cccc(CNc2nnnn2C)c1
CCOc1ccc(S(=O)(=O)N2CCC(C(=O)NCCc3ccc(S(N)(=O)=O)cc3)CC2)cc1
CCOc1ccc(N(C(C)C(=O)N2CCCCCC2)S(C)(=O)=O)cc1 (centres undefined)
COc1ccccc1/C=C/C(=O)c1ccc(Cl)cc1
CCn1c(NC(=O)c2ccc(C)cc2)c2ccccc2nc1=O
COc1ccc(NC(=O)c2cc3c(CO)cnc(C)c3oc2=Nc2cccc(F)c2)c(OC)c1
Brc1ccc(-c2csc(N3CCCCCC3)n2)cc1
C=CCn1c(SCc2ccc3nonc3c2)nnc1-c1cccs1
COc1cccc(/C=N\NC(=O)c2ccc(C)nc2)c1
Oc1ccccc1C=NN=Cc1c(O)ccc2ccccc12
COc1cc(C2CC(=O)N3CN(Cc4ccccc4)CSC3=C2C#N)ccc1OCc1ccccc1 (centres undefined)
Cc1cc(C)c(S(=O)(=O)N2CCN(C(=O)c3ccccc3OCc3c(C)noc3C)CC2)c(C)c1
COc1cc(OC)cc(C(=O)N[C@H](C(=O)OCC(=O)c2ccc(C)c([N+](=O)[O-])c2)C(C)C)c1
COCCn1c(SCC(=O)N2CCc3ccccc32)nc2c(c1=O)SC(C)C2 (centres undefined)
COCCNC(=O)C1CCC(CNS(=O)(=O)c2ccccc2)CC1 (centres undefined)
COc1ccc(N2C3=[N+](CC2(C)O)c2ccccc2CC3)cc1 (centres undefined)
CC(CCc1ccco1)N(C)S(=O)(=O)c1csc(C(N)=O)c1 (centres undefined)
CCc1nnc(NC(=O)c2cc(S(=O)(=O)N3CCN(CC)CC3)ccc2Cl)s1
Cc1nn(CCCC(=O)Nc2cccnc2Cl)c(C)c1[N+](=O)[O-]
Cc1ccc(N2C(=O)c3ccccc3C2Nc2cccnc2)nc1 (centres undefined)
COC(=O)C1=NNC(C(=O)OC)C1c1ccccc1 (centres undefined)
CCOC(=O)C1=C(C)N(C)C(=O)NC1c1ccccc1OC (centres undefined)
CCCN(CC1CC1)c1nc(C)nc(Nc2c(Cl)cc(Cl)cc2Cl)c1Cl
CC1CCC(NC(=O)CC2Oc3ccccc3NC2=O)CC1 (centres undefined)
